Test results taken from the antibiotic and cytotoxicity screens of Wong et al. (2023).
The campaign covered roughly 39,000 compounds. About 3,300 (8.5%) were called active. The list comes from a sample in which actives are over-represented; it also holds similar structures and randomly drawn compounds.

System: HepG2
Assay: cytotoxicity call (relative viability < 0.9)
Conditions: 10 µM

Row | Compound | cytotoxicity call
1 | O=C1CCC(C(=O)N2CSCC2C(=O)O)N1 (configuration not stated) | active
2 | C[C@@H]1CN([C@H](C)CO)C(=O)Cc2cc(NC(=O)c3ccncc3)ccc2O[C@@H]1CN(C)Cc1ccncc1 | inactive
3 | C[C@H]1CCCCO[C@H](CN(C)Cc2ccc(Cl)c(Cl)c2)[C@@H](C)CN([C@@H](C)CO)C(=O)c2cc(NS(C)(=O)=O)ccc2O1 | inactive
4 | C[C@@H]1CN([C@H](C)CO)C(=O)c2cccc(NS(=O)(=O)c3ccc(F)cc3)c2O[C@H]1CN(C)S(=O)(=O)c1ccc(F)cc1 | inactive
5 | C[C@H]1CCCCO[C@@H](CN(C)S(=O)(=O)c2ccc(F)cc2)[C@@H](C)CN([C@@H](C)CO)C(=O)c2cc(NC(=O)Nc3cccc4ccccc34)ccc2O1 | inactive
6 | Cc1noc(C)c1NC(=O)N(C)C[C@H]1Oc2ccc(NC(=O)c3ccncc3)cc2C(=O)N([C@@H](C)CO)C[C@H]1C | inactive
7 | CSc1nn(C)c2cnn(C)c(=O)c12 | inactive
8 | C[C@H](CO)N1C[C@H](C)[C@H](CN(C)C(=O)C2CCCCC2)OCCCC[C@H](C)Oc2ccc(NS(=O)(=O)c3ccccc3)cc2C1=O | inactive
9 | Cc1ccc(S(=O)(=O)N(C)C[C@H]2Oc3ncc(C#CCC(C)C)cc3C(=O)N([C@@H](C)CO)C[C@@H]2C)cc1 | inactive
10 | CO[C@H]1CN(C)C(=O)c2cc(NC(=O)Nc3ccccc3)ccc2OC[C@@H](C)N(C(=O)CN(C)C)C[C@H]1C | inactive
11 | Cc1ccc(S(=O)(=O)Nc2ccc3c(c2)C(=O)N([C@H](C)CO)C[C@H](C)[C@H](CN(C)C(=O)Nc2c(C)noc2C)OCCCC[C@@H](C)O3)cc1 | inactive
12 | CC(C)CC#Cc1ccc2c(c1)O[C@H](CN(C)C(=O)C1CCOCC1)[C@H](C)CN([C@@H](C)CO)S2(=O)=O | inactive
13 | C[C@H](CO)N1C[C@H](C)[C@@H](CN(C)CC2CCCCC2)OCCCC[C@H](C)Oc2ccc(NS(=O)(=O)c3ccc(Cl)cc3)cc2C1=O | inactive
14 | C[C@@H]1CCCCO[C@@H](CN(C)Cc2ccc(Cl)c(Cl)c2)[C@@H](C)CN([C@H](C)CO)C(=O)c2cc(NS(=O)(=O)c3ccc(Cl)cc3)ccc2O1 | inactive
15 | O=C(N[C@H](c1ccc(F)cc1)c1ccc2ccccc2n1)C1CCN(Cc2cccc(C(F)(F)F)c2)CC1 | active
16 | Cc1ccc(S(=O)(=O)N(C)C[C@@H]2Oc3ncc(C#Cc4cccc(F)c4)cc3C(=O)N([C@H](C)CO)C[C@@H]2C)cc1 | active
17 | N=C(N)Nc1nc2ccccc2[nH]1 | inactive
18 | Cc1ccc(CSc2ncc(C(F)(F)F)cc2Cl)cc1 | inactive
19 | COc1ccc(CN(C)C[C@@H]2Oc3ccc(NC(=O)Nc4ccc(C(F)(F)F)cc4)cc3CC(=O)N([C@H](C)CO)C[C@H]2C)cc1 | inactive
20 | COc1cccc(C#Cc2ccc3c(c2)O[C@@H](CN(C)C(=O)c2ccccn2)[C@@H](C)CN([C@@H](C)CO)S3(=O)=O)c1 | inactive
21 | COc1ccc2c(=O)ccoc2c1 | inactive

Row | Compound | cytotoxicity call
22 | COc1ccc2cc1Oc1ccc(cc1)C[C@H]1c3cc(c(OC)cc3CCN1C)Oc1c(OC)c(OC)cc3c1[C@H](C2)N(C)CC3 | active
23 | Cc1noc(C)c1S(=O)(=O)Nc1ccc2c(c1)C(=O)N([C@H](C)CO)C[C@H](C)[C@H](CN(C)Cc1ccc(C(F)(F)F)cc1)OCCCC[C@H](C)O2 | inactive
24 | N#CCOc1cccc2ccccc12 | inactive
25 | Cc1ccc(S(=O)(=O)N(C)C[C@@H]2Oc3ccc(NS(C)(=O)=O)cc3CC(=O)N([C@@H](C)CO)C[C@H]2C)cc1 | inactive
26 | COc1ccc(S(=O)(=O)N(C)C[C@@H]2Oc3ccc(NS(=O)(=O)c4c(C)noc4C)cc3CC(=O)N([C@@H](C)CO)C[C@H]2C)cc1 | inactive
27 | C[C@@H]1CCCCO[C@@H](CN(C)Cc2ccc3c(c2)OCO3)[C@@H](C)CN([C@H](C)CO)C(=O)c2cc(NS(=O)(=O)c3ccc(Cl)cc3)ccc2O1 | active
28 | COc1ccccc1CNC(=O)C[C@H]1C[C@@H]2c3cc(NS(=O)(=O)c4ccc(F)cc4)ccc3O[C@@H]2[C@H](CO)O1 | inactive
29 | C[C@@H]1CN([C@H](C)CO)C(=O)c2cc(NC(=O)Nc3ccc(C(F)(F)F)cc3)ccc2O[C@@H](C)CCCCO[C@H]1CN(C)Cc1ccc(C(F)(F)F)cc1 | active
30 | CO[C@@H]1CN(C)C(=O)c2cc(NS(=O)(=O)c3ccccc3)ccc2OC[C@H](C)N(C(=O)NC(C)C)C[C@H]1C | inactive
31 | COC(=O)C1=C(C)NC(C)=C(C(=O)OC)C1c1ccccc1[N+](=O)[O-] | inactive
32 | COc1ccc(CN(C)C[C@@H]2OCCCC[C@@H](C)Oc3ccc(NC(=O)c4ccncc4)cc3C(=O)N([C@@H](C)CO)C[C@H]2C)cc1 | inactive
33 | C[C@@H]1CCCCO[C@@H](CN(C)Cc2ccccc2)[C@@H](C)CN([C@H](C)CO)C(=O)c2cc(NC(=O)Nc3ccc(C(F)(F)F)cc3)ccc2O1 | active
34 | Cc1noc(C)c1S(=O)(=O)N(C)C[C@@H]1OCc2cn(nn2)CCCC(=O)N([C@H](C)CO)C[C@@H]1C | inactive
35 | C[C@@H](O)CNC(=O)C(=O)NC(C)(C)C | inactive
36 | COc1ccc2c3c(n(c2c1)C)[C@@H](CO)N(C[C@]13CN(C1)C(=O)c1ccncc1)C(=O)C1CCCCC1 | inactive
37 | COc1ccc(NC(=O)N(C)C[C@@H]2OCCCC[C@@H](C)Oc3ccc(NS(=O)(=O)c4c(C)noc4C)cc3C(=O)N([C@@H](C)CO)C[C@H]2C)cc1 | inactive
38 | C[C@@H](N)C(=O)OC(C)(C)Cc1ccc(Cl)cc1 | inactive
39 | Nc1ccc(S(=O)(=O)c2ccc(N)cc2)cc1 | inactive
40 | C[C@H]1CN([C@@H](C)CO)C(=O)Cc2cc(NC(=O)Nc3ccc(F)cc3)ccc2O[C@@H]1CN(C)Cc1ccc(Oc2ccccc2)cc1 | active
41 | C[C@H](CO)N1C[C@H](C)[C@H](CN(C)C(=O)Nc2ccc3c(c2)OCO3)Oc2c(NC(=O)Nc3ccc(C(F)(F)F)cc3)cccc2C1=O | active
42 | COc1ccc(S(=O)(=O)Nc2ccc3c(c2)C(=O)N([C@@H](C)CO)C[C@H](C)[C@H](CN(C)Cc2ccc(C(F)(F)F)cc2)OCCCC[C@@H](C)O3)cc1 | inactive

Row | Compound | cytotoxicity call
43 | Cl.Cl.N=C(N)N | inactive
44 | Cc1ccc(S(=O)(=O)N(C)C[C@@H]2Oc3ccc(NS(=O)(=O)c4c(C)noc4C)cc3C(=O)N([C@H](C)CO)C[C@H]2C)cc1 | inactive
45 | C[C@@H]1CCCCO[C@H](CN(C)Cc2ccc(C(F)(F)F)cc2)[C@H](C)CN([C@H](C)CO)C(=O)c2cc(N(C)C)ccc2O1 | active
46 | C[C@H]1CN([C@@H](C)CO)C(=O)Cc2cc(NC(=O)CCN3CCOCC3)ccc2O[C@@H]1CN(C)S(=O)(=O)c1ccccc1 | inactive
47 | Cc1ccc2nc(-c3ccncc3)cc(-c3ccccc3)c2c1 | inactive
48 | CCCN1CCC2(CC1)NC(=O)N(CC(=O)N1CCN(C(=O)OCC)CC1)C2=O | inactive
49 | CCC(C)C1OC2(C=CC1C)CC1CC(CC=C(C)C(OC3CC(OC)C(OC4CC(OC)C(NC(C)=O)C(C)O4)C(C)O3)C(C)C=CC=C3COC4C(O)C(C)=CC(C(=O)O1)C34O)O2 (configuration not stated) | inactive
50 | Cc1cc(C(=O)Nc2ccc3c(c2)C(=O)N(C)[C@@H]2CC[C@@H](CC(=O)NCC(F)(F)F)O[C@H]2CO3)no1 | inactive
51 | C[C@@H]1CCCCO[C@H](CN(C)S(C)(=O)=O)[C@@H](C)CN([C@H](C)CO)C(=O)c2cc(NC(=O)c3ccncc3)ccc2O1 | inactive
52 | O=C(O)CN(CCN(CC(=O)O)CC(=O)O)CCN(CC(=O)O)CC(=O)O | inactive
53 | COc1ccc(NC(=O)N(C)C[C@H]2OCCCC[C@H](C)Oc3ccc(NC(=O)C4CCCCC4)cc3C(=O)N([C@H](C)CO)C[C@H]2C)cc1 | inactive
54 | C[C@@H]1CCCCO[C@H](CN(C)C(=O)Nc2ccc(F)cc2)[C@@H](C)CN([C@@H](C)CO)C(=O)c2cc(NS(=O)(=O)c3ccc(Cl)cc3)ccc2O1 | active
55 | C[C@H](CO)N1C[C@H](C)[C@@H](CN(C)Cc2ccc(C(=O)O)cc2)Oc2ccc(NC(=O)Nc3cccc4ccccc34)cc2CC1=O | inactive
56 | C[C@H](CO)N1C[C@H](C)[C@@H](CN(C)Cc2ccc3c(c2)OCO3)OCCCC[C@H](C)Oc2ccc(NC(=O)Nc3ccc(F)cc3)cc2C1=O | active
57 | Cc1noc(C)c1S(=O)(=O)Nc1ccc2c(c1)C(=O)N([C@@H](C)CO)C[C@H](C)[C@@H](CN(C)C(=O)Nc1ccccc1)O2 | inactive
58 | COCC#Cc1ccc([C@H]2[C@@H](CO)N3C(=O)CN(C(=O)C4CCOCC4)C[C@@H]23)cc1 | inactive
59 | COc1ccc(S(=O)(=O)Nc2ccc3c(c2)C(=O)N([C@@H](C)CO)C[C@H](C)[C@@H](CN(C)Cc2ccc(Cl)c(Cl)c2)OCCCC[C@H](C)O3)cc1 | active
60 | COc1ccc2nc(Cl)sc2c1 | inactive
61 | O=C(C[C@H]1C[C@@H]2c3cc(NC(=O)Nc4ccc(C(F)(F)F)cc4)ccc3O[C@@H]2[C@H](CO)O1)NCc1cc(F)ccc1F | inactive
62 | C[C@@H](CO)N1CC[C@H](CN(C)Cc2ccc(Oc3ccccc3)cc2)Oc2c(NC(=O)c3ccncc3)cccc2C1=O | inactive
